Bioassay records deposited in PubChem by National Center for Advancing Translational Sciences (NCATS).
NS1 function inh = influenza NS1 inhibition; Potency, µM (doses to about 46.1 µM), inactives show top-dose activity, positive = more growth; 0.4% of 270,000 active; AID 2326; also: potency is read from the fitted curve at half-maximal effect; actives are rising curves; nearly all actives have a fitted effect of over 50% in size
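Read-out: OD600 growth recovery of NS1-expressing budding yeast. Cells grown overnight at 30C in -URA glucose medium, washed, resuspended and diluted 1:100 in 2% galactose assay medium, pH 6.0. Same strain lacking NS1 served as positive control.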
Shiga inhibitor = Shiga toxin inhibition; 9.2% of 290,000 active; Vero cells, Shiga toxin protein synthesis inhibition reporter; inhibition, % at 38.7 µM; in the data active = inhibition mostly above about 28%, no sharp cut-off; inactive = mostly below about 43%; also: 0% is about no effect
LmPK inhibitor = LmPK (Leishmania mexicana) enzyme inhibition | Q27686 | purified LmPK, Kinase-Glo ATP luminescence, 1 h | 0.37% of 290,000 active | Potency, µM (highest dose often 57.5 µM), inactives show at the highest dose activity change, negative = inhibition, usual class: inhibitors | AID 1721; active = well fitted curve in the direction sought with a large enough effect; inconclusive = small, poorly fitted or top-dose-only effect, or another doubt; inactive = no such curve, though single readings can be large; an effect the other way counts as inactive or inconclusive; also: potency is read from the fitted curve at half-maximal effect; % is scaled to controls: 0 for no effect and ±100 for the full control effect
Target sequence (Q27686 whole entry, looked up): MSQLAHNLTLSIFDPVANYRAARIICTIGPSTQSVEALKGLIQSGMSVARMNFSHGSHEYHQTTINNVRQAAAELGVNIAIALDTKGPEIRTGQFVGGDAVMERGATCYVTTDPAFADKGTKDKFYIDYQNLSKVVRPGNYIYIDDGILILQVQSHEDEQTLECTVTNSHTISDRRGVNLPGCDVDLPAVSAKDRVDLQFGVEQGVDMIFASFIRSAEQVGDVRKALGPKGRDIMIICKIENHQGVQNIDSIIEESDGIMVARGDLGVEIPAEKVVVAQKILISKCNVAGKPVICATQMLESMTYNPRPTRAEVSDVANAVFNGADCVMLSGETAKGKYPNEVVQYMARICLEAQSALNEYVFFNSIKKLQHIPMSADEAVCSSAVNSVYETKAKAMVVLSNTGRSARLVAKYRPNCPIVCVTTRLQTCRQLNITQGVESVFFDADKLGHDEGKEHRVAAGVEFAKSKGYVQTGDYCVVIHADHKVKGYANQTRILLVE
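Purified LmPK (0.1 nM) converted ADP (0.1 mM) to ATP with PEP (0.5 mM) in imidazole buffer pH 7.2 with KCl and MgCl2, 1 h at room temperature. ATP was read by Kinase-Glo luminescence; data normalized to uninhibited and no-enzyme controls.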
Cycloheximide cs = counter-screen for Shiga toxin inhibitors: cycloheximide protein synthesis inhibition | AID 2314 | 12% of 300,000 active | max response, % | cell reporter, cycloheximide protein synthesis inhibition counterscreen; in the data active = max response mostly above about 13%, no sharp cut-off; inactive = mostly below about 14%; also: read at 38.3 µM for the half of the compounds with a filed dose; 0% is about no effect
SARS PLpro yeast-1 = inhibitors of SARS-CoV papain-like protease in yeast; S. cerevisiae expressing SARS-CoV PLpro, growth rescue; Potency, µM (top dose mostly 32.9 µM), inactives show at the highest dose activity, positive = growth rescue, most hits filed as activators; 0.19% of 330,000 active; also: potency is read from the fitted curve at half-maximal effect; 0% is about no effect; nearly all actives have a fitted effect of over 55% in size
Tb PYK inh = inhibitors of Trypanosoma brucei pyruvate kinase. Q57TT1. TbPYK enzyme, Kinase-Glo Plus ATP luminescence, 45 min. Potency, µM (doses to about 76.8 µM), without a hit: top-dose activity, negative = inhibition, hits mostly inhibitors. 0.12% of 410,000 active; active = well fitted curve in the direction sought with a large enough effect; inconclusive = small, poorly fitted or top-dose-only effect, or another doubt; inactive = no such curve, though single readings can be large; an effect the other way counts as inactive or inconclusive; also: potency is read from the fitted curve at half-maximal effect; % is scaled to controls: 0 for no effect and ±100 for the full control effect; nearly all actives have a fitted effect of over 50% in size
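Luminescent Kinase-Glo Plus end-point after 45 min room-temperature reaction of T. brucei pyruvate kinase started with 130 uM ADP (final). Buffer TEA 50 mM pH 7.2 with KCl, MgCl2, BSA, Tween-20; titration-based qHTS with fitted concentration-effect curves.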
SARS PLpro yeast-2 = Validates SARS-CoV PLpro inhibitor hits in yeast. shares compounds with SARS PLpro yeast-1. 19% of 1,000 active. calls only. yeast expressing SARS-CoV PLpro, growth phenotype rescue; call rule not given here
* = called active by the depositor. Only a selection was taken, and hits are over-represented in it overall. Unless noted, calls follow the shape of the full dose curve.

How did N#CC1=C(N)Oc2c(ccc3cccnc23)C1c1cccnc1 (stereo unspecified) do in these assays?
NS1 function inh: -5.1%; Shiga inhibitor: 3.5; LmPK inhibitor: 3.9%; Cycloheximide cs: -1.1; SARS PLpro yeast-1: inconclusive; Tb PYK inh: 59.3%; SARS PLpro yeast-2: inactive

Results for COc1ccc(C(=O)N2CCN(Cc3cc(OC)c(O)c(OC)c3)CC2)cc1OC ?
NS1 function inh: inconclusive; Shiga inhibitor: 3.7; LmPK inhibitor: 3.7%; Cycloheximide cs: -1.0; SARS PLpro yeast-1: 20µM*; Tb PYK inh: 5.2%; SARS PLpro yeast-2: inactive

What do the screens show for `CC(=O)c1cccc(NC(=O)CSc2ccc(-c3ccccn3)nn2)c1`?
NS1 function inh: -116.7%; Shiga inhibitor: 16.8; LmPK inhibitor: 0.4%; Cycloheximide cs: 7.5; SARS PLpro yeast-1: inconclusive; Tb PYK inh: -3.2%; SARS PLpro yeast-2: active

How did c1ccc2c(CCNCc3ccc4c(c3)OCO4)c[nH]c2c1 do in these assays?
NS1 function inh: 9.3%; Shiga inhibitor: -7.3; LmPK inhibitor: 4.6%; Cycloheximide cs: -1.5; SARS PLpro yeast-1: inconclusive; Tb PYK inh: 0.0%; SARS PLpro yeast-2: inactive

How did Cc1ccc(OCCCSc2nc(-c3ccc(C(C)(C)C)cc3)nc3cc(=O)[nH]n23)cc1C do in these assays?
Tb PYK inh: 0.0%

What do the screens show for `CCCCN1CC(=O)N2[C@H](c3ccc(Cl)cc3)[C@@H]3C(=O)N(CC)C(=O)[C@@H]3[C@]2(C)C1=O`?
NS1 function inh: 6.5%; Shiga inhibitor: -2.9; LmPK inhibitor: -3.0%; Cycloheximide cs: -3.5; SARS PLpro yeast-1: -0.3%; Tb PYK inh: 1.3%

How did C=CCn1c(SCC(=O)Nc2cc(C)ccc2OC)nnc1-c1ccco1 do in these assays?
NS1 function inh: -52.7%; Shiga inhibitor: -17.9; LmPK inhibitor: 3.6%; Cycloheximide cs: -8.8; SARS PLpro yeast-1: inconclusive; Tb PYK inh: -5.0%; SARS PLpro yeast-2: inactive

How did Cc1ccccc1NC(=O)CSc1nnc(-c2ccccn2)o1 do in these assays?
NS1 function inh: 4.7%; Shiga inhibitor: -3.6; LmPK inhibitor: -5.7%; Cycloheximide cs: -4.8; SARS PLpro yeast-1: 7.3%; Tb PYK inh: 1.6%

What do the screens show for `COc1ccc(/C(N)=N/OC(=O)c2ccc([N+](=O)[O-])c(C)c2)cc1OC`?
NS1 function inh: 1.0%; Shiga inhibitor: 7.6; LmPK inhibitor: -1.1%; Cycloheximide cs: 5.2; SARS PLpro yeast-1: 0.2%; Tb PYK inh: -1.6%

How did CC(C)(C)C1=C(C#N)C(c2cccnc2)C(C#N)=C(N)O1 (stereo unspecified) do in these assays?
NS1 function inh: 6.2%; Shiga inhibitor: -3.2; LmPK inhibitor: 1.4%; Cycloheximide cs: 7.0; SARS PLpro yeast-1: 17.8µM*; Tb PYK inh: -9.9%; SARS PLpro yeast-2: inactive

How did Cc1ccc(Cl)c(NC(=O)COC(=O)c2ccccc2C(=O)c2ccc(Cl)c([N+](=O)[O-])c2)c1Cl do in these assays?
NS1 function inh: 7.5%; Shiga inhibitor: -10.3; LmPK inhibitor: 2.4%; Cycloheximide cs: -0.8; SARS PLpro yeast-1: -2.9%; Tb PYK inh: -1.2%

What do the screens show for `CCCN1C/C(=C/c2ccc3c(c2)OCO3)C(=O)/C(=C/c2ccc3c(c2)OCO3)C1`?
NS1 function inh: 10.8%; Shiga inhibitor: 5.6; LmPK inhibitor: -2.0%; Cycloheximide cs: 6.6; SARS PLpro yeast-1: 14.1µM*; Tb PYK inh: -12.4%; SARS PLpro yeast-2: inactive

How did C(=N\NC(=Nc1ccccc1)c1ccccn1)/c1ccccn1 do in these assays?
NS1 function inh: -8.9%; Shiga inhibitor: 27.6; LmPK inhibitor: 0.1%; Cycloheximide cs: 14.1*; SARS PLpro yeast-1: inconclusive; Tb PYK inh: 8.1%; SARS PLpro yeast-2: inconclusive

What do the screens show for `CCc1ccc(CN2CCCC(C(=O)N3CCCCC3)C2)cc1` (stereo unspecified)?
NS1 function inh: 3.5%; Shiga inhibitor: -7.3; LmPK inhibitor: -1.8%; Cycloheximide cs: -1.7; SARS PLpro yeast-1: 1.9%; Tb PYK inh: 15.0%

Results for COc1ccc(-c2nnc(SCc3cccc(C#N)c3)o2)cc1 ?
NS1 function inh: -41.6%; Shiga inhibitor: 31.2; LmPK inhibitor: 2.0%; Cycloheximide cs: 8.5; SARS PLpro yeast-1: -1.9%; Tb PYK inh: 0.0%

How did CCc1nc2ccc(C(=O)NCc3ccccc3C)cc2nc1CC do in these assays?
Tb PYK inh: -11.3%

What do the screens show for `O=C(CSc1nnc(-c2cccnc2)s1)Nc1ccccc1`?
NS1 function inh: -8.7%; Shiga inhibitor: -5.2; LmPK inhibitor: -6.6%; Cycloheximide cs: -4.4; SARS PLpro yeast-1: inconclusive; Tb PYK inh: -3.0%; SARS PLpro yeast-2: active

Results for COc1ccccc1-c1nnn(CC#N)n1 ?
NS1 function inh: -1.6%; Shiga inhibitor: -14.6; LmPK inhibitor: 4.2%; Cycloheximide cs: -1.5; SARS PLpro yeast-1: inconclusive; Tb PYK inh: 2.7%; SARS PLpro yeast-2: inactive

How did Cn1nc(C(=O)N2CCCc3ccccc32)c2ccccc2c1=O do in these assays?
Shiga inhibitor: -6.3; LmPK inhibitor: -8.1%; Cycloheximide cs: 0.9; SARS PLpro yeast-1: -0.2%; Tb PYK inh: 0.7%

How did NC(=O)C1CCN(C(=O)c2cc(Cl)c3c(c2)OCCO3)CC1 do in these assays?
SARS PLpro yeast-1: 2.51µM*; Tb PYK inh: 0.0%; SARS PLpro yeast-2: inactive

What do the screens show for `COC(=O)Nc1ccccc1C(=O)N1CCC(O)(c2ccc(Cl)cc2)CC1`?
NS1 function inh: -16.0%; Shiga inhibitor: -1.8; LmPK inhibitor: 0.3%; Cycloheximide cs: -0.6; SARS PLpro yeast-1: inconclusive; Tb PYK inh: -6.2%; SARS PLpro yeast-2: inactive

What do the screens show for `N/C(=N\OC(=O)CCCOc1ccc(Cl)cc1Cl)c1ccccn1`?
NS1 function inh: -42.8%; Shiga inhibitor: 4.5; LmPK inhibitor: -7.8%; Cycloheximide cs: 4.9; SARS PLpro yeast-1: -10.9%; Tb PYK inh: -0.6%

Results for S=C(NCCCc1ccccc1)Nc1ccc(Cl)cc1 ?
NS1 function inh: -24.2%; Shiga inhibitor: -1.2; LmPK inhibitor: 5.4%; Cycloheximide cs: -3.2; SARS PLpro yeast-1: -96.6%; Tb PYK inh: -11.8%

Results for COc1ccc(C(=O)CC(=O)C(=O)Nc2ccccc2C(F)(F)F)cc1 ?
NS1 function inh: -2.2%; Shiga inhibitor: 4.8; LmPK inhibitor: -1.0%; Cycloheximide cs: -0.3; SARS PLpro yeast-1: 2.1%; Tb PYK inh: 1.5%

How did Cc1ccccc1NC(=O)C(C)OC(=O)CNS(=O)(=O)c1ccc(C#N)cc1 (stereo unspecified) do in these assays?
SARS PLpro yeast-1: inconclusive; Tb PYK inh: -7.1%; SARS PLpro yeast-2: inactive

How did CCN(CC)CCCNC(=O)C(=O)Nc1ccc2nc3n(c(=O)c2c1)CCCCC3 do in these assays?
Tb PYK inh: 3.7%

How did O=C(CN1CC(c2ccccc2)CC1=O)N/N=C/c1cc(Br)ccc1O (stereo unspecified) do in these assays?
NS1 function inh: -8.1%; Shiga inhibitor: -7.9; LmPK inhibitor: 0.0%; Cycloheximide cs: 2.8; SARS PLpro yeast-1: 10µM*; Tb PYK inh: -8.9%; SARS PLpro yeast-2: active

Results for O=C(c1cc2cc(Cl)ccc2oc1=O)N1CCOCC1 ?
NS1 function inh: 3.3%; Shiga inhibitor: -2.4; LmPK inhibitor: -7.7%; Cycloheximide cs: -3.4; SARS PLpro yeast-1: 0.5%; Tb PYK inh: 2.9%
